Sampled rows, rich in hits. Any-hit rate of the full collection: about 7.9%.
FMDV inh: blocks foot and mouth disease virus; FMDV antiviral cell-based qHTS; Potency, µM (top dose mostly 57.9 µM), inactives show top-dose activity change, negative = inhibition, actives largely listed as inhibitors; 1.2% of 410,000 active; AID 1159524; calls by dose curve; tested in HEK293T cells; further: read-out not given here; potency means the concentration at half of the fitted maximal effect; nearly all actives have a fitted effect of over 45% in size
HCV inh: HCV inhibition; Huh7.5.1 HCVcc-Cre infection, luciferase reporter, 44 h; Potency, µM (series often up to 41.8 µM), without a hit: at the top dose activity change, negative = inhibition, most hits filed as inhibitors; 3.4% of 340,000 active; AID 651820; active means well fitted inhibition curve with a large enough effect; inconclusive means small, poorly fitted or top-dose-only effect, or another doubt; inactive means no such curve, though single readings can be large or run the other way; further: potency means the concentration at half of the fitted maximal effect
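Reporter virus HCVcc-Cre (~0.5 moi) infects cells exposed to compound; seeding density 1,000 cells/well with 4 h settling beforehand. Luminescence, 15 sec read, taken 44 h post-infection following a 15 min RT substrate incubation.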
MARV entry inh: Marburg virus entry inhibition; 1.8% of 300,000 active; Potency, µM (series often up to 37.8 µM), inactives show top-dose activity change, negative = inhibition, actives largely listed as inhibitors; Marburg virus pseudotyped entry inhibition, cell reporter; calls by dose curve; tested in HEK293 cells; further: potency means the concentration at half of the fitted maximal effect
Lassa entry inh: blocks Lassa virus binding to or entry into cells; Lassa virus pseudotype entry inhibition, cell reporter; Potency, µM (doses to about 37.9 µM), without a hit: at the highest dose activity change, negative = inhibition, actives largely listed as inhibitors; 1.2% of 300,000 active; calls by dose curve; tested in HEK293 cells; further: potency means the concentration at half of the fitted maximal effect; nearly all actives have a fitted effect of over 50% in size
HCMV antiviral: blocks human cytomegalovirus replication; HFF cells, HCMV-luciferase reporter, 72 h; active compounds read low; activity change, negative = inhibition, % at 57.5 µM; 4.5% of 410,000 active; AID 1259415; in the data active means activity change below about -60%; inconclusive means no clear call, values can overlap the other calls; inactive means above about -39%
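Two compound doses tested in HFFs infected with HCMV-luciferase, MOI 1 PFU/cell, 72 h at 37C. Lysate luminescence read with OneGlo; data normalized against buffer-only and 10uM Salinomycin inhibitor controls.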
* marks the source's active call; other numbers are inactive results; ? = inconclusive; / = no result shown; [ ] = dose if it differs, or a comment. On the % scale 0 is the no-effect control and ±100 the full control effect.

SMILES | FMDV inh | HCV inh | MARV entry inh | Lassa entry inh | HCMV antiviral
O=c1c2c(nc3cc(-c4ccccc4)[nH]n13)CCC2 | -20% | 13% | -21% | 4µM* | 51
NC(=O)c1ccccc1NC(=O)CN1CCCCCC1 | 7% | 11% | 0%[46.1 µM] | ? | 13
Cc1nc(N2CCOCC2)c2c(C(=O)Nc3cccc(C(F)(F)F)c3)c(C)oc2n1 | -12% | / | / | 15%[46.1 µM] | -27
COc1ccc(/C=N\NC(=O)c2ccccc2)cc1COc1ccccc1 | -8% | -15% | -30% | ? | 37
CCCCc1nn2c(=O)cc(COC(=O)c3ccc4c(c3)OCO4)nc2s1 | -16% | / | / | 8%[46.1 µM] | 13
CCOC(=O)c1ccc(NC(=O)CSc2nccn2Cc2ccc(OC)cc2)cc1 | -23% | / | / | ? | -36
O=C(O)c1ccc2nc(-c3ccccc3)sc2c1 | 2.5µM* | 0% | 1.5µM* | 2.2µM* | ?
CCN(CC)c1ccc(/C=N/n2c(-c3ccccc3Br)n[nH]c2=S)cc1 | ? | ? | ? | ? | -18
Cc1cccc(CNC(=O)c2cnn(-c3nccc(-c4ccccc4C(F)(F)F)n3)c2C)n1 | -10% | / | / | / | /
O=C(C1CC12CCN(Cc1cccc3cccnc13)CC2)N1CCN(Cc2cccs2)CC1 (stereo not drawn) | -9% | / | / | / | /
COc1ccc(-n2c(O)c(/C(C)=N/N3CCCCCC3)c(=O)[nH]c2=O)cc1 | 13% | 7% | ? | 2.2µM* | ?
Cc1cnc(-n2ncc(C(=O)N(C)CC3COCCO3)c2C2CC2)nc1-c1cccs1 (stereo not drawn) | 49% | / | / | / | /
OC(CNCCC(c1ccccc1)c1ccccc1)COc1ccccc1 (stereo not drawn) | -2% | 13µM* | ? | ? | ?
COc1ccc2[nH]c(C)c(CCNC(=S)Nc3ccc(C)cc3)c2c1 | 40% | ? | / | / | -68*
CCOC(=O)N1CCC(NC(=O)c2ccc3c(c2)N(Cc2ccc(F)cc2)CCS3)CC1 | ? | 18µM* | -1% | / | -25
O=C(CNC(=O)c1cccc(S(=O)(=O)N2CCc3ccccc32)c1)Nc1ccccc1Br | 52% | ? | ? | ? | -83*
COc1ccc(CCNC(=O)Cn2c(-c3ccc(F)cc3)cc(C(C)=O)c2C)cc1OC | 0% | / | / | -3%[46.1 µM] | 0
Cc1csc(CN(C)C(=O)c2sc3ncnc(NCC4CCCO4)c3c2C)n1 (stereo not drawn) | -4% | / | / | / | /
CC(=O)Oc1c(S(=O)(=O)c2ccc(C)cc2)c(C)nn1C(C)(C)C | -19% | 26% | ? | ? | 12
COCCn1c(SCC(=O)c2ccccc2)nc2cc(C(=O)NC3CCCC3)ccc2c1=O | -4% | / | / | 11%[46.1 µM] | 10
CN(C)S(=O)(=O)c1cccc(NC(=O)c2ccc(COc3ccccc3)cc2)c1 | 25µM* | 10µM* | 8.9µM* | ? | /
CC1CCC(C(C)C)C(OC(=O)C[n+]2cc(-c3ccc(Cl)cc3)n3c2CCCCC3)C1 (stereo not drawn) | ? | -17% | ? | ? | -97*
Cc1ccc(NC(=O)C2CCN(S(=O)(=O)c3c(C)noc3/C=C/c3ccco3)CC2)cc1C | ? | / | 7%[46.1 µM] | 0%[46.1 µM] | ?
CS(=O)(=O)NCCNc1ncc(C(F)(F)F)cc1Cl | 0% | -13% | -8%[46.1 µM] | 0% | ?
O=C(NC(=S)Nc1ccc(N2CCOCC2)c(Cl)c1)c1cncc(Br)c1 | -12% | -6% | ? | 0% | -13
SMILES | FMDV inh | HCV inh | MARV entry inh | Lassa entry inh | HCMV antiviral
O=C(Nc1ccc(F)cc1)c1csc(C(O)Cc2ccccc2)n1 (stereo not drawn) | / | / | / | / | 50
CC1CCN(C(=O)CN2CCSc3ccccc32)CC1 | -16% | / | / | -5%[46.1 µM] | 44
O=C(NC1CCCC1)c1ccc(Cl)c(S(=O)(=O)N2CCCCC2)c1 | -13% | 35µM* | -5% | -4% | -40
COc1ccccc1C(=O)NCCC(=O)Nc1nc2ccccc2[nH]1 | 0% | ? | 19%[46.1 µM] | 25% | 74
COc1ccc(CCNc2nc(-c3sc(N)nc3C)cs2)cc1OC | 10µM* | -9% | ? | -20% | -11
COc1ccccc1CNCc1cccc(Oc2ccccc2)c1 | -23% | -4% | 11µM* | -15%[46.1 µM] | 48
CCOC(=O)c1c(CSc2nc(C)cc(C)c2C#N)n(C)c2cc(Br)c(OC(C)=O)cc12 | ? | ? | -3% | ? | -94*
